# Assay results taken from the supplement of paper PMC3545927.
# Some of the results follow. No count for the full screen is at hand.
# Target: furin, P09958
# Assay: furin cleavage Z-score vs untreated control; higher = more cleavage, active = 3.5 or more, inactive = 1 or less, 8 variable residues between constant flanks
# Procedure, shortened: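 Purified furin digested bead-held 8-mer peptide–cDNA fusions at 1:10 enzyme:substrate in 0.01 ml of 50 mM HEPES pH 7.5 with CaCl2 and NaCl for 7.5, 15 or 30 min. The cleavage Z-score compares sequencing counts of released DNA with furin-free reactions on a log scale, with lowess adjustment and median absolute deviation scaling.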
# furin, P09958, sequence (P09958 whole entry): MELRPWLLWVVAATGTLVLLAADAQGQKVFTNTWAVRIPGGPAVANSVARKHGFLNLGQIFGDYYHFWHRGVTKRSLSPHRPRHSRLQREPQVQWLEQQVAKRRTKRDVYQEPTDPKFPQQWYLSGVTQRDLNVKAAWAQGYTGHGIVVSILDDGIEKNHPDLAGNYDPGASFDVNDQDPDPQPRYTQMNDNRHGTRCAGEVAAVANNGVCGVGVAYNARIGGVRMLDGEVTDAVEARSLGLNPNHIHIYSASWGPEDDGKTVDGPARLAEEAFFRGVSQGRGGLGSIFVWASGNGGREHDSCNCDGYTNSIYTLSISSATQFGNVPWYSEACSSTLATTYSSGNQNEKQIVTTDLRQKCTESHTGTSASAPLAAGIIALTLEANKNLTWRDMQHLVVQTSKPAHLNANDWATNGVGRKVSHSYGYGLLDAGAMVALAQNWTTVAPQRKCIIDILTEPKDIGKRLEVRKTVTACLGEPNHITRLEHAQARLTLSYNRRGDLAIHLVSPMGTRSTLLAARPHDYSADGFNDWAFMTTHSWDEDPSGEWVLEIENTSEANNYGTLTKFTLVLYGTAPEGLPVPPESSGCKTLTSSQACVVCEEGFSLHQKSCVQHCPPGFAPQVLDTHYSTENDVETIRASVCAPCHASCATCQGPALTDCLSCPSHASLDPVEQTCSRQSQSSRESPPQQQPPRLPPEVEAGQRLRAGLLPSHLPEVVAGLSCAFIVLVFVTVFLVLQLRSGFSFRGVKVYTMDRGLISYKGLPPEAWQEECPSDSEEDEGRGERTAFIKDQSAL
Sequence,furin cleavage Z-score (7.5 min),furin cleavage Z-score (15 min),furin cleavage Z-score (30 min)
CASTPCSLHLAGNASASA [HC2525],0.933 (inactive),1.1,1.05
CAEMPCHRPSAGNASASA [HC2326],0.275 (inactive),1.07,-0.483 (inactive)
CAPRYRRKRHAGNASASA [FS-1552],10.8 (active),11.7 (active),10.8 (active)
CASATRRKRHAGNASASA [FS-145],10.8 (active),9.07 (active),8.87 (active)
CAVLSRDGRKAGNASASA [FS-105],-1.15 (inactive),0.968 (inactive),0.203 (inactive)
CAVLSRRKRHAGNASASA [FS-1430],13.5 (active),13.1 (active),9.48 (active)
CASAHREPRLAGNASASA [FS-143],-0.537 (inactive),-2.16 (inactive),-0.735 (inactive)
CASKKRKKKHAGNASASA [FS-720],-0.105 (inactive),0.768 (inactive),1.79
CAVLSGKPAIAGNASASA [HC1004],-1.21 (inactive),-0.08 (inactive),-0.703 (inactive)
CARNMWSGTFAGNASASA [HC1187],1.59,-0.0231 (inactive),2.71
CAIDILAGYGAGNASASA [HC1085],0.177 (inactive),-2.37 (inactive),-1.48 (inactive)
CATFTIETITAGNASASA [HC895],-1.54 (inactive),-0.657 (inactive),-0.39 (inactive)
CARKDRGASKAGNASASA [FS-1826],-0.0944 (inactive),-0.514 (inactive),0.14 (inactive)
CACDLDPQARAGNASASA [HC1492],-0.128 (inactive),-0.812 (inactive),-1.68 (inactive)
CAREKRRQRNAGNASASA [FS-2135],2.7,5.06 (active),5.01 (active)
CAREKRWSVSAGNASASA [FS-2256],0.749 (inactive),1.64,3.68 (active)
CAREKRRGVTAGNASASA [FS-1819],0.463 (inactive),-0.946 (inactive),0.55 (inactive)
CAREKRPSRSAGNASASA [FS-488],3.53 (active),6.66 (active),4.77 (active)
CADLSRPSRSAGNASASA [FS-757],0.456 (inactive),1.72,2.66
CAMMLLISQAAGNASASA [HC529],-0.436 (inactive),-0.997 (inactive),1.3
CADKMEECSQAGNASASA [HC1814],-0.565 (inactive),0.769 (inactive),-0.546 (inactive)
CARDGRYTPCAGNASASA [FS-2903],0.99 (inactive),-0.489 (inactive),-0.0469 (inactive)
CARYSAPPGDAGNASASA [HC1543],-1 (inactive),0.134 (inactive),-1.47 (inactive)

Sequence,furin cleavage Z-score (7.5 min),furin cleavage Z-score (15 min),furin cleavage Z-score (30 min)
CAEINRVAACAGNASASA [HC1611],0.443 (inactive),-0.785 (inactive),-0.701 (inactive)
CAYHGRIPREAGNASASA [FS-1619],4.85 (active),5.6 (active),4.92 (active)
CARYNRPPREAGNASASA [FS-378],9.4 (active),8.69 (active),7.85 (active)
CAEHNRTPREAGNASASA [FS-20],6.46 (active),6.63 (active),5.97 (active)
CAGYELQGREAGNASASA [FS-534],-1.04 (inactive),-1.1 (inactive),-1.02 (inactive)
CASKFGYGAKAGNASASA [HC1420],0.531 (inactive),0.331 (inactive),-1.23 (inactive)
CALAPGAKQNAGNASASA [HC362],0.735 (inactive),-0.827 (inactive),0.525 (inactive)
CAVVCCSMSQAGNASASA [HC2102],-0.199 (inactive),0.851 (inactive),0.49 (inactive)
CATKLITWGAAGNASASA [HC651],0.877 (inactive),-0.214 (inactive),-0.337 (inactive)
CALYGNEGCGAGNASASA [HC203],-0.0812 (inactive),1.22,0.228 (inactive)
CARRHVGPGEAGNASASA [HC1112],-0.341 (inactive),-0.961 (inactive),-0.867 (inactive)
CARRRRHAGEAGNASASA [FS-2404],6.46 (active),4.9 (active),5.66 (active)
CARRRRHPDEAGNASASA [FS-1785],5.6 (active),5.56 (active),4.6 (active)
CARRRRHPDDAGNASASA [FS-3063],3.1,4.81 (active),3.91 (active)
CATDNLKCPCAGNASASA [HC1214],0.631 (inactive),-2.12 (inactive),-1.25 (inactive)
CATEEAIYQCAGNASASA [HC1488],0.306 (inactive),-0.635 (inactive),1.07
CAQTLLFNILAGNASASA [HC1063],0.309 (inactive),-0.599 (inactive),0.404 (inactive)
CATTSCSGSWAGNASASA [HC1877],-0.56 (inactive),-0.299 (inactive),-0.313 (inactive)
CAEGPCHRPSAGNASASA [HC2336],0.811 (inactive),0.167 (inactive),0.259 (inactive)
CARPYRCKIKAGNASASA [FS-3032],-0.856 (inactive),-0.224 (inactive),1.6
CARPFRSFVPAGNASASA [FS-2499],0.343 (inactive),1.12,0.335 (inactive)
CAIITRYKRKAGNASASA [FS-338],6.56 (active),6.04 (active),6.05 (active)
CARPFRYKRKAGNASASA [FS-1402],7.84 (active),8.54 (active),7.38 (active)
